In the library only some 12% were active in any assay of this set; here they are far more common.
Gal4-VP16 FLuc: counter-screen for ROR gamma inhibitors: Gal4-VP16 reporter; Drosophila S2 Gal4-VP16 UAS-luciferase, luminescence, 20 h; AID 2546; Potency, µM (top dose mostly 53.6 µM), most hits filed as inhibitors; 3.5% of 310,000 active;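 also: Gal4-VP16 expression switched on by copper sulfate through the metallothionein promoter; nearly all actives have a fitted effect of over 50% in size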
ALDH1A1 block: blocks purified human ALDH1A1 activity; 7.3% of 220,000 active; Potency, µM (series often up to 75.3 µM), usual class: inhibitors; P00352; Purified ALDH1A1, NADH fluorescence, propionaldehyde substrate; active = well fitted inhibition curve with a large enough effect, not every such curve was filed as active; inconclusive = small, poorly fitted or top-dose-only effect, or another doubt; inactive = no such curve, though single readings can be large or run the other way
Target sequence (P00352 whole entry, looked up): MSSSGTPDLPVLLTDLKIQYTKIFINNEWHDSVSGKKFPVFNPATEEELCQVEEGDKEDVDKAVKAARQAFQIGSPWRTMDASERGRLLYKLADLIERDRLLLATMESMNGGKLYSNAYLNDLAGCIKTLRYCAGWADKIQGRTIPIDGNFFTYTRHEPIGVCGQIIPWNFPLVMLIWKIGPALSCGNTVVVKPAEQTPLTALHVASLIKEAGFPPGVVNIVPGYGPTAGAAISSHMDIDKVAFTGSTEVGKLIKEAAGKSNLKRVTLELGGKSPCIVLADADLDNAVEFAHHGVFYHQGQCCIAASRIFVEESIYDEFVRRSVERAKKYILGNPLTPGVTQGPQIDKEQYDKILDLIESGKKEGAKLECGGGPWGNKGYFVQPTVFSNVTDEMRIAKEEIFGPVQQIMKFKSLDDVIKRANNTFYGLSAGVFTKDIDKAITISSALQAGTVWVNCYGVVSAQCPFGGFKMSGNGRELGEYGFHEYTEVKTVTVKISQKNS
PLK1 PBD block: inhibitors of human PLK1 polo-box domain binding; Plk1 PBD binding of FITC phosphopeptide, fluorescence polarization; P53350; Potency, µM, usual class: inhibitors; 2.8% of 360,000 active; AID 720504; also: series mostly up to about 57 µM; nearly all actives have a fitted effect of over 65% in size
Sfp PPTase inh: blocks B. subtilis Sfp PPTase activity. Potency, µM, most hits filed as inhibitors. Biochemical Sfp PPTase activity, qHTS. 3.5% of 310,000 active. Q9F4F7;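 also: the enzyme is Sfp with the accession as filed and its product quenches rhodamine fluorescence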
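Compounds were incubated with enzyme (final 15 nM) for 15 min at room temperature before substrate addition started the reaction. Fluorescence at 525 nm excitation, 598 nm emission was recorded immediately and after 30 minutes.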
RORgamma inh: ROR gamma (mouse) transcription inhibition. P51450. Drosophila S2 Gal4-RORgamma UAS-luciferase reporter, 20 h. Potency, µM (highest dose often 53.6 µM), hits mostly inhibitors. 5.4% of 310,000 active. AID 2551; also: nearly all actives have a fitted effect of over 60% in size
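Schneider cells (Drosophila), stable Gal4 DBD–ROR gamma + UAS-luc; 1 hr cmpd preincubation; Cu2+ induction 700 uM final; 20 hr ambient; luminescence.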
Each line names hits and unclear results; the compound was inactive in the other large screens. Unless noted, calls follow the shape of the dose curve; as a rule, active = well fitted curve in the direction sought with a large enough effect; inconclusive = small, poorly fitted or top-dose-only effect, or another doubt; inactive = no such curve, though single readings can be large; an effect the other way counts as inactive or inconclusive.

Cc1ccc([N+](=O)[O-])cc1NC(=S)NC(=O)c1cccnc1	Sfp PPTase inh inconclusive, RORgamma inh 13µM
CC(=O)Nc1ccc(S(=O)(=O)N2CCN(S(=O)(=O)c3ccccc3)CC2)cc1	none (no result: ALDH1A1 block)
Cc1nc2sc3c(c2c2nnc(SCC(=O)NCc4ccco4)n12)CCCC3	ALDH1A1 block 14µM, Sfp PPTase inh inconclusive
S=c1sc2ccccc2n1CCc1ccncc1	none (no result: Gal4-VP16 FLuc, ALDH1A1 block, Sfp PPTase inh, RORgamma inh)
CCn1c(SCC(=O)Nc2ccc3c(c2)OCO3)nc2c1c(=O)n(C)c(=O)n2C	none
O=C(Nc1ccccc1)N1CCCC2(CCN(C(=O)c3csnn3)CC2)C1	none (no result: PLK1 PBD block)
O=C(NCc1ccccn1)C1CCN(C2CCN(Cc3cccc(F)c3)CC2)CC1	none (no result: Gal4-VP16 FLuc, ALDH1A1 block, Sfp PPTase inh, RORgamma inh)
COc1ccc([C@H]2N[C@]3(CCCN(Cc4ccco4)C3=O)[C@H]3C(=O)N(Cc4ccccc4)C(=O)[C@@H]23)cc1	none (no result: Gal4-VP16 FLuc, ALDH1A1 block, Sfp PPTase inh, RORgamma inh)
Cc1ccc(C(=O)N2CCCC2(C)C(=O)NCC(C)C)cc1F (stereo not drawn)	none (no result: Gal4-VP16 FLuc, ALDH1A1 block, Sfp PPTase inh, RORgamma inh)
Cn1c(=O)c2c(nc(SCC(=O)NCC3CCCO3)n2Cc2ccc(F)cc2)n(C)c1=O (stereo not drawn)	PLK1 PBD block 30µM
O=C1CC(c2ccc3c(c2)OCO3)c2ccc(O)cc2O1 (stereo not drawn)	none (no result: PLK1 PBD block)
COC(=O)c1ccccc1NC(=O)c1sc(=S)n(C)c1N	ALDH1A1 block 20µM, PLK1 PBD block 6µM, Sfp PPTase inh 25µM
CCN(CC)c1nc(-c2ccccn2)nc(-c2ccccc2)c1C#N	Gal4-VP16 FLuc 5.01µM, RORgamma inh 1µM
COc1ccc(-c2nc3ccccc3s2)cc1O	Gal4-VP16 FLuc 8.91µM, ALDH1A1 block inconclusive, PLK1 PBD block 23.8µM, RORgamma inh 10µM
CCC(C)(C)NC(=S)Nc1ccccc1C	Gal4-VP16 FLuc 11.2µM, RORgamma inh 3.98µM
O=C(O)c1ccc(-c2nc(-c3ccccc3)c(-c3ccccc3)[nH]2)cc1	ALDH1A1 block inconclusive, PLK1 PBD block inconclusive
O=C(Nc1cccnc1)c1ccccc1Oc1ccccc1	ALDH1A1 block 18µM
Cc1sc(-n2c(C)cc(/C=C3\SC(=S)NC3=O)c2C)c(C#N)c1C	Gal4-VP16 FLuc inconclusive, PLK1 PBD block 30µM, RORgamma inh inconclusive
O=S1(=O)CC(N2CCCCC2)CN1Cc1cn(Cc2ccc(C(F)(F)F)cc2)nn1 (stereo not drawn)	none (no result: Gal4-VP16 FLuc, ALDH1A1 block, Sfp PPTase inh, RORgamma inh)
Cc1ccc(C2CC(c3ccccc3)=NN2C(=S)Nc2ccccc2)o1 (stereo not drawn)	ALDH1A1 block 2µM, Sfp PPTase inh 45µM
O=C(O)CSC1CC(=O)N(c2ccc(Cl)cc2)C1=O (stereo not drawn)	ALDH1A1 block inconclusive
CCSC1=C(C#N)C(c2ccccc2C)CC(=O)N1 (stereo not drawn)	none
O=c1[nH]c(-c2ccccn2)nc(C(F)(F)F)c1Br	Gal4-VP16 FLuc 5µM, ALDH1A1 block inconclusive, Sfp PPTase inh inconclusive, RORgamma inh 2.2µM
CC(C)c1nc2ccccc2c2nnc(SCC(=O)NCc3ccco3)n12	PLK1 PBD block 30µM
O=C1CC(N2CCCCCC2)C(=O)N1c1ccc2c(c1)OCO2 (stereo not drawn)	Gal4-VP16 FLuc inconclusive, ALDH1A1 block 5µM, RORgamma inh 10µM
COc1ccc(NC(=S)Nc2cccc(C(F)(F)F)c2)c(C)c1	Gal4-VP16 FLuc inconclusive, RORgamma inh 10µM
Cc1ccc(S(=O)(=O)/N=C(/Sc2ccccc2C(=O)O)c2ccccc2)cc1	PLK1 PBD block 19µM, Sfp PPTase inh 79µM (no result: ALDH1A1 block)
COC(=O)c1cccnc1Oc1ccccc1	none (no result: ALDH1A1 block)
CC(C)(C)OC=O	none (no result: PLK1 PBD block, Sfp PPTase inh)
NCC1OC(O[C@@H]2[C@H](O)[C@@H](OC3C(O)C(N)CC(N)C3OC3OC(CO)C(O)C(O)C3N)O[C@@H]2CO)C(N)C(O)C1O (stereo partly drawn)	none (no result: Gal4-VP16 FLuc, PLK1 PBD block, Sfp PPTase inh, RORgamma inh)
CN(C)c1nc(NCc2ccccc2)nc(N/N=C/c2ccc(Cl)cc2Cl)n1	RORgamma inh 2.2µM
CC(C)n1c(-c2ccc(N(C)C)cc2)nc2ccccc21	Gal4-VP16 FLuc 20µM, ALDH1A1 block inconclusive, RORgamma inh 4µM
CCOC(=O)c1sc2nc3c(cc2c1N)COC(C(C)C)C3 (stereo not drawn)	ALDH1A1 block inconclusive
C/C(=N/NS(=O)(=O)c1ccc(Cl)cc1)c1cccc(NC(=O)c2ccc(Cl)cc2Cl)c1	ALDH1A1 block inconclusive, PLK1 PBD block 19µM, RORgamma inh inconclusive
CSc1ccccc1N=Cc1nc(-c2ccccc2)oc1O	ALDH1A1 block 5µM
CCCC1S/C(=N/N=C/c2ccco2)NC1=O (stereo not drawn)	Gal4-VP16 FLuc 3.16µM, RORgamma inh 1.58µM
OC1CCCN(Cc2ccc3c(c2)Cc2ccccc2-3)C1 (stereo not drawn)	none
COc1cccc(C(C)NC(=S)NCc2ccc(F)cc2)c1 (stereo not drawn)	Gal4-VP16 FLuc 8.9µM, RORgamma inh 5µM (no result: ALDH1A1 block)
Cc1nonc1CC(=O)N1CCc2c([nH]c3ccccc23)C1c1ccccc1F (stereo not drawn)	ALDH1A1 block inconclusive
COCCSc1ccccc1C(=O)Nc1ccccc1C(C)C	Sfp PPTase inh 18µM
O=C(NCc1ccccc1)[C@]1(C(F)(F)F)C[C@H](CCC2CCCCC2)CCCO1	none (no result: ALDH1A1 block, PLK1 PBD block)
Cc1ccc(S(=O)(=O)/N=C(/c2ccc(F)cc2)N2CCCCC2)cc1	ALDH1A1 block 25µM
COc1cc(/C=C(\C#N)C(=O)Nc2cccc(C(=O)O)c2)ccc1OCc1ccc(C)cc1	PLK1 PBD block inconclusive, RORgamma inh inconclusive (no result: ALDH1A1 block)
COc1ccc(-c2nc3c4ccccc4ccn3c2Cc2ccccc2)cc1OC	none (no result: Gal4-VP16 FLuc, ALDH1A1 block, Sfp PPTase inh, RORgamma inh)
COc1ccc(-c2noc(CCCc3ccccc3)n2)cc1OC	none
CN1CCC(CNC(=O)c2ccc(Cc3nc4ccccc4[nH]3)cc2)CC1	none (no result: Gal4-VP16 FLuc, PLK1 PBD block, Sfp PPTase inh, RORgamma inh)
CC1=CC(C)(C)NC(=S)N1c1cccc(Cl)c1	none (no result: Gal4-VP16 FLuc, ALDH1A1 block, Sfp PPTase inh, RORgamma inh)
COc1ccccc1-n1c(C)cc(C=O)c1C	ALDH1A1 block 14.1µM
COc1ccc(Cc2c(-c3ccccc3)nc3c4ccccc4ccn23)c(C)c1	none (no result: Gal4-VP16 FLuc, ALDH1A1 block, Sfp PPTase inh, RORgamma inh)
O=C(CCCSc1nc2ccccc2[nH]1)Nc1nnc(-c2ccccc2)o1	RORgamma inh 13µM
C/C(CC(=O)Nc1ccccn1)=N\NC(=O)c1ccccc1O	Gal4-VP16 FLuc inconclusive (no result: ALDH1A1 block)
N#C/C(=C\C=C\c1ccccc1[N+](=O)[O-])C(=O)NC1CCCCC1	ALDH1A1 block 25µM, RORgamma inh inconclusive
Cc1cccn2c(=O)c(C=O)c(N3CCCCC3)nc12	ALDH1A1 block inconclusive
O=C(NCc1ccccn1)C1(C(F)(F)F)CC(CCCO)CCCO1 (stereo not drawn)	none (no result: ALDH1A1 block, PLK1 PBD block)
Cc1ccc(Nc2nc(CSc3nnc(-c4ccc(F)cc4)n3C)cs2)cc1	ALDH1A1 block inconclusive, RORgamma inh 11µM
CN(C)CCN(C(=O)c1ccccc1Cl)c1nc2c(Cl)cccc2s1	ALDH1A1 block 32µM
COC(=O)c1nn(C23CC4CC(CC(C4)C2)C3)c2c1C(=O)N(c1ccc(Br)cc1)C2=O	Gal4-VP16 FLuc 5.6µM
Cc1cc(C(=O)NNC(=S)Nc2cccc(C(F)(F)F)c2)nn1C	Gal4-VP16 FLuc 11.2µM, RORgamma inh 15.8µM (no result: ALDH1A1 block)
